A short description of assay [1]: qHTS assay to identify small molecule agonists of the vitamin D receptor (VDR) signaling pathway - cell viability counter screen (AID 743224; active means well fitted curve in the direction sought with a large enough effect in the repeat runs; an effect the other way counts as inactive or inconclusive; further: nearly all actives have a fitted effect of over 50% in size; further: potency means the concentration at half of the fitted maximal effect). In a few lines:
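Compounds were pin-transferred onto VDR-bla cells plated 4 h earlier; following 16 h incubation at 37C, cell viability was quantified by CellTiter-Glo luminescence after 30 min at room temperature.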
(Quantitative high-throughput screening tests each substance at several concentrations.)

A short description of assay [2]: qHTS assay to identify small molecule antagonists of the vitamin D receptor (VDR) signaling pathway - cell viability counter screen (AID 743225; active means well fitted curve in the direction sought with a large enough effect in the repeat runs; an effect the other way counts as inactive or inconclusive; further: nearly all actives have a fitted effect of over 50% in size). In a few lines:
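Viability counter screen run in the same wells as the beta-lactamase reporter assay: HEK 293T VDR-UAS-bla cells, 16 h compound exposure at 37C with 3 nM (final) 1-alpha,25-dihydroxyvitamin D3. CellTiter-Glo luminescence, 30 min, room temperature.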

Assay [3] can be described thus: qHTS assay to identify small molecule agonists of the NFkB signaling pathway - cell viability counter screen (AID 1159515). Further: nearly all actives have a fitted effect of over 55% in size. Further: potency means the concentration at half of the fitted maximal effect. In a few lines:
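Parallel cytotoxicity counter screen in ME-180 cells carrying an NFkB-response-element beta-lactamase reporter, 2,000 cells/well. Compound exposure lasted 5 hr at 37 C, 5% CO2. Cell viability was quantified by CellTiter-Glo luminescence.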

A short description of assay [4]: qHTS assay to identify small molecule agonists of the endoplasmic reticulum stress response signaling pathway (AID 1159516; active means well fitted activation curve with a large enough effect in the signal ratio in the repeat runs, not every such curve was filed as active; the % refers to the signal ratio). In a few lines: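 Using a HeLa line with an ESRE-driven beta-lactamase gene, agonist activity was measured by FRET substrate fluorescence (460 and 530 nm emission) after cells were treated with compounds for 5 hr at 37 C and 5% CO2.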
Assay [5] can be described thus: qHTS assay to identify small molecule agonists of the endoplasmic reticulum stress response signaling pathway - cell viability counter screen (AID 1159517). Further: nearly all actives have a fitted effect of over 50% in size. Further: potency means the concentration at half of the fitted maximal effect. In a few lines: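 Steps: seed 1,500 ESRE-bla HeLa cells per well; incubate overnight at 37 C, 5% CO2; add compounds in DMSO for 5 hr; run FRET substrate 2 hr RT; add CellTiter-Glo, wait 30 min, read luminescence.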

The nature of assay [6]: qHTS assay to identify small molecule antagonists of the retinoid-related orphan receptor gamma (ROR-gamma) signaling pathway - cell viability counter screen (AID 1159520; active means well fitted curve in the direction sought with a large enough effect in the repeat runs; an effect the other way counts as inactive or inconclusive; further: nearly all actives have a fitted effect of over 50% in size). An outline of the steps: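 Tet-on ROR gamma CHO cells were given compounds for 2 hr, then doxycycline hyclate at 1 uM final, and incubated 16 hr at 37 C. Viability was measured as ATP content by CellTiter-Glo luminescence.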

The target of assay [7] is Nuclear receptor ROR-gamma (Homo sapiens) (UniProt P51449). Nature of the assay: qHTS assay to identify small molecule antagonists of the retinoid-related orphan receptor gamma (ROR-gamma) signaling pathway (AID 1159521; active means well fitted curve in the direction sought with a large enough effect in the repeat runs; an effect the other way counts as inactive or inconclusive; further: nearly all actives have a fitted effect of over 50% in size; further: potency means the concentration at half of the fitted maximal effect). An outline of the steps: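 Luminescence readout (ONE-Glo, 30 min RT) after 16 h doxycycline induction; loss of signal scored as antagonism. CHO cells with TET-inducible RORγ and RORE-LUC reporter; compounds added 2 h before 1 uM final doxycycline.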

Assay [8] is described as follows: qHTS assay to identify small molecule agonists of the AP-1 signaling pathway - cell viability counter screen (AID 1159525). Further: nearly all actives have a fitted effect of over 55% in size. Further: potency means the concentration at half of the fitted maximal effect. In a few lines:
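Same-well cytotoxicity counter screen of the Tox21 10K library in ME-180 cells. The readout is ATP-dependent luminescence after 5 h compound treatment. Data are normalised to DMSO and tetra n-octyl ammonium bromide controls.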

Assay [9] in a line: qHTS assay to identify small molecule agonists of the AP-1 signaling pathway (AID 1159526). Further: potency means the concentration at half of the fitted maximal effect.
The target of assay [10] is Retinoic acid receptor RXR-alpha (Homo sapiens) (UniProt P19793). The assay can be described thus: qHTS assay to identify small molecule agonists of the RXR signaling pathway (AID 1159527). Further: nearly all actives have a fitted effect of over 35% in size. Further: potency means the concentration at half of the fitted maximal effect. An outline of the steps: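 Agonist mode; 9-cis retinoic acid positive control. HEK 293T UAS-bla reporter cells, 2% charcoal-stripped FBS, 16 hr compound exposure at 37 C/5% CO2. LiveBLAzer B/G FRET substrate 2 hr RT; ex 405, em 460/530 nm.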
Retinoic acid receptor RXR-alpha (Homo sapiens), sequence (P19793 whole entry, looked up): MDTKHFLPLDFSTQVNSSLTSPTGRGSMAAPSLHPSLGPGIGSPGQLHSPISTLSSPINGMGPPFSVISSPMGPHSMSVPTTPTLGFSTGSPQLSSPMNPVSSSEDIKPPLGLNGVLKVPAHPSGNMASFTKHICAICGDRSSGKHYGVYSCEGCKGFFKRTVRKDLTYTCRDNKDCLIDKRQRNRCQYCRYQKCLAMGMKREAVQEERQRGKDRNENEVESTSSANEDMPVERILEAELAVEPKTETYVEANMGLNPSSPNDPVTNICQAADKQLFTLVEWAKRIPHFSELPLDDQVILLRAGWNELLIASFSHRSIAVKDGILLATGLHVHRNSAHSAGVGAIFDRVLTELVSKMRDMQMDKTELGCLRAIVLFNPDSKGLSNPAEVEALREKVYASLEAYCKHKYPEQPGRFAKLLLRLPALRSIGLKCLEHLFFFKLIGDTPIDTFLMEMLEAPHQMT

Where “and” joins values, the source holds several entries; their conditions need not be identical. Equal values may be shown once. Results filed as inconclusive are left out. A structure can be active in one record and inactive in another. Calls of active or inactive are those of the source. Unless noted, the call rests on the fitted dose curve.

For `O=C(O)c1cc(=O)[nH]c(=O)[nH]1`, the Potency result in assay [1], in assay [2], in assay [3], in assay [4], in assay [5] and in [6] was “inactive” in each case. Besides, the Potency result in assay [7], in [8], in assay [9] and in [10] was “inactive” in each case.
As for `CCO[Si](CCCNC(N)=O)(OCC)OCC`, the Potency result in [1], in assay [3], in [4], in assay [5], in assay [6] and in assay [7] was “inactive” each time. The Potency entry in assay [8], in [9] and in assay [10] was “inactive” in each case.
Take `C1COCCN1`: the Potency result in assay [1], in assay [3], in assay [4], in [5], in assay [6] and in assay [7] was “inactive” each time. Besides, the Potency entry in assay [8], in assay [9] and in assay [10] was “inactive” throughout.
Turning to `C=C[C@@]1(C)CC(=O)[C@]2(O)[C@@]3(C)[C@@H](O)CCC(C)(C)[C@@H]3[C@H](O)[C@H](OC(C)=O)[C@@]2(C)O1`, the Potency result in assay [1], in assay [4], in assay [6] and in assay [9] was “inactive” in each case. For the same molecule, the Potency in [3] is 24.5 µM (active) and 21.3 µM (active); in assay [5] it was 21.9 µM (active) and 21.3 µM (active); in assay [7], 54.5 µM (active); in [8] it was 21.9 µM (active) and 21.3 µM (active); in [10], 12.3 µM (active).
For the molecule `CC1=CC(C)(C)Nc2ccccc21`, the Potency entry in assay [1], in assay [2], in [3], in [4], in assay [5] and in [6] was “inactive” throughout. Moreover, the Potency result in assay [7], in assay [8], in [9] and in assay [10] was “inactive” throughout.
Take `Brc1nc2ccccc2s1`: the Potency result in assay [1], in assay [2], in assay [3], in assay [4], in assay [5] and in assay [6] was “inactive” in each case. Besides, the Potency result in [7], in [8], in assay [9] and in assay [10] was “inactive” each time.
For `CN1CCOCC1`, the Potency result in assay [1], in assay [3], in assay [4], in assay [5], in [6] and in assay [7] was “inactive” each time. Further, the Potency entry in assay [8], in assay [9] and in assay [10] was “inactive” throughout.
On to `CCC(=O)O[C@H]1[C@H](O[C@@H]2[C@@H](C)[C@H](O[C@H]3C[C@@](C)(OC)[C@@H](O)[C@H](C)O3)[C@@H](C)C(=O)O[C@H](CC)[C@@](C)(O)[C@H](O)[C@@H](C)C(=O)[C@H](C)C[C@@]2(C)O)O[C@H](C)C[C@@H]1N(C)C`, for which the Potency in assay [1] is 36.4 µM (active) and inactive; in assay [3], 36.4 µM (active) and inactive. For the same molecule, the Potency entry in assay [2], in assay [4], in assay [5], in assay [6], in [7] and in assay [8] was “inactive” in each case. For the same molecule, the Potency entry in assay [9] and in assay [10] was “inactive” in each case.
Take `C=CC(=O)OCCCC`: the Potency entry in assay [1], in assay [3], in assay [4], in assay [5], in [6] and in assay [7] was “inactive” each time. The Potency entry in assay [8], in [9] and in assay [10] was “inactive” in each case.
`C=C1C[C@H]2[C@@H]3C=C(C)C4=CC(=O)CC[C@]4(C)[C@H]3CC[C@]2(C)[C@@]1(OC(C)=O)C(C)=O`: the Potency entry in assay [1], in assay [2], in [3], in assay [4], in [5] and in assay [6] was “inactive” throughout. The Potency result in assay [7], in assay [8], in assay [9] and in assay [10] was “inactive” throughout.
On to `NCCS(=O)(=O)O`, for which the Potency entry in [1], in [2], in assay [3], in assay [4], in assay [5] and in assay [6] was “inactive” in each case. Moreover, the Potency entry in assay [7], in assay [8], in [9] and in assay [10] was “inactive” in each case.
Consider `Cc1ccc([N+](=O)[O-])c(C)c1`, for which the Potency result in assay [1], in assay [2], in assay [3], in assay [4], in assay [5] and in [6] was “inactive” each time. In addition, the Potency result in [9] and in assay [10] was “inactive” each time. Further, the Potency was 2.43 µM (active) and inactive in assay [7]; 12.3 µM (active) and inactive in [8].
Take `CC1(C)OC(=O)NC1=O`: the Potency entry in assay [1], in assay [2], in assay [3], in [4], in assay [5] and in assay [6] was “inactive” throughout. For the same molecule, the Potency result in assay [7], in assay [8], in assay [9] and in assay [10] was “inactive” throughout.
For `Cc1ccc(S(=O)(=O)NCl)cc1`, the Potency entry in assay [1], in assay [3], in assay [4], in assay [5], in [6] and in [7] was “inactive” in each case. In addition, the Potency result in assay [8], in assay [9] and in assay [10] was “inactive” in each case.
For the molecule `O=C(O)CCCCCCCCCCCC(=O)O`, the Potency result in assay [1], in assay [3], in assay [4], in assay [5], in [6] and in assay [8] was “inactive” each time. The Potency result in [9] and in assay [10] was “inactive” in each case. Also, in assay [7], the Potency was 53.6 µM (active) and inactive.
For the molecule `C=CN1CCCC1=O`, the Potency entry in [1], in assay [3], in [4], in assay [5], in [6] and in assay [7] was “inactive” throughout. Further, the Potency entry in assay [8], in assay [9] and in assay [10] was “inactive” throughout.
Regarding `O=C1OC2(c3ccccc31)c1cc(I)c(O)c(I)c1Oc1c2cc(I)c(O)c1I`, the Potency entry is “inactive and 26.5 µM (active)” in assay [1]; 48.7 µM (active) and inactive in [7]; “inactive and 29.8 µM (active)” in assay [9]. Moreover, the Potency result in [3], in assay [4], in assay [5], in [6], in [8] and in assay [10] was “inactive” each time.
As to `Cc1cccc(Nc2ccccc2C(=O)O)c1C`, the Potency result in assay [1], in [3], in assay [4], in assay [5], in assay [6] and in assay [7] was “inactive” in each case. For the same molecule, the Potency result in assay [8], in assay [9] and in assay [10] was “inactive” throughout.
For the molecule `CC1(C)NC(=O)N(c2ccc([N+](=O)[O-])c(C(F)(F)F)c2)C1=O`, the Potency entry in assay [1], in assay [2], in assay [3], in assay [4], in [5] and in [6] was “inactive” in each case. Besides, the Potency entry in [8], in assay [9] and in assay [10] was “inactive” each time. The Potency in assay [7] was 17.2 µM (active) and 18.8 µM (active).
For the molecule `CCCCCCCC/C=C\CCCCCCCC(=O)O`, the Potency entry in assay [1], in [3], in [4], in assay [5], in assay [6] and in [7] was “inactive” each time. The Potency result in assay [8], in assay [9] and in assay [10] was “inactive” each time.
`Nc1ccc(O)c(N)c1`: the Potency result in assay [1], in assay [2], in assay [3], in assay [4], in assay [6] and in assay [7] was “inactive” each time. The Potency entry in [8], in assay [9] and in assay [10] was “inactive” in each case. In addition, the Potency entry in [5] is “inactive and 54.9 µM (active)”.
